# Experimental data published in the supplement of paper PMC8728848.
# The entries come from a sample that favours the strongest signals as a whole.
# B1: PX14343C-bfa-541-26-541 (Bacteroides fragilis) (protein)
# chain: KAPLDEIADDSFWSDETLVKYYVNDLYSEISVDGLQLQENRSDNSVSAQRDKYRASWFKFNYDMVSASDPQDDDVWEDYYVKVRKCNRFFERIGTSTIEESEKSRLTGEVHFLRAMFYFEMVKRYGGVILLDKVLTMEDNWEIPRSSEKECYDFILEDLKKATEMLPASYGSREKGRATKGAAYALKSRVELYDKRYEDVIKSCAEVYKLGYELVDGTTPEKYRSIWWTTNKDNKEIIFDVQYKSPDVYNNMMVCNMVTYINDKYGDRGWGGLGPTQELIDAFEMADGTPATQYSQAPADQVFDINTCGIYEGREPRFYANIVFHGSQIFFNADKGAVTVDRYLMDTPDKGDGSLTGYNVWKWIDYDNYNYPYAGAGSPDFSTNWIILRYAEIYLNDAEARLETGDVEGARKAVNMIRQRVGLPDLTESDPEKLRELIRKERRIEFAFEEQRFYDVRRWKIGPETQTTLHGVRFVSPTEFKVTKTDIRTWNDRLYLTPVPHDEIVRSSVLKQNLGY
# Legend:
# Test in all cases: glycan array binding signal (z-score within array); higher = stronger binding
# Conditions in all cases: glycan notation: IUPAC condensed, linker removed
# [1] = target: Gal(b1-4)GlcNAc(b1-2)Man(a1-3)[Gal(b1-4)GlcNAc(b1-2)Man(a1-6)]Man(b1-4)GlcNAc(b1-4)GlcNAc
# How it was run: (§1)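 Negative Z-scores can be read as non-binding. The Z-score is calculated within each array and then averaged across arrays of one protein sequence at different concentrations or buffers and across linkers. Arrays, 3228 in all, were curated from the Consortium for Functional Glycomics database and kept only where the protein sequence was available.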
# [2] = target: Gal(b1-4)GlcNAc(b1-2)Man(a1-3)[GlcNAc(b1-2)Man(a1-6)]Man(b1-4)GlcNAc(b1-4)GlcNAc
# How it was run: as §1
# [3] = target: Gal(b1-4)GlcNAc(b1-2)[Gal(b1-4)GlcNAc(b1-4)]Man(a1-3)[GlcNAc(b1-4)][Gal(b1-4)GlcNAc(b1-2)[Gal(b1-4)GlcNAc(b1-6)]Man(a1-6)]Man(b1-4)GlcNAc(b1-4)GlcNAc
# How it was run: as §1
# [4] = target: Gal(b1-4)GlcNAc(b1-3)Gal(b1-3)GalNAc
# How it was run: as §1
# [5] = target: Gal(b1-4)GlcNAc(b1-3)Gal(b1-4)Glc
# How it was run: as §1
# [6] = target: Gal(b1-4)GlcNAc(b1-3)Gal(b1-4)GlcNAc(b1-3)Gal(b1-4)GlcNAc(b1-3)Gal(b1-4)GlcNAc(b1-3)Gal(b1-4)GlcNAc(b1-2)[Gal(b1-4)GlcNAc(b1-3)Gal(b1-4)GlcNAc(b1-3)Gal(b1-4)GlcNAc(b1-3)Gal(b1-4)GlcNAc(b1-3)Gal(b1-4)GlcNAc(b1-6)]Man(a1-6)[Gal(b1-4)GlcNAc(b1-3)Gal(b1-4)GlcNAc(b1-3)Gal(b1-4)GlcNAc(b1-3)Gal(b1-4)GlcNAc(b1-3)Gal(b1-4)GlcNAc(b1-2)Man(a1-3)]Man(b1-4)GlcNAc(b1-4)[Fuc(a1-6)]GlcNAc
# How it was run: as §1
# [7] = target: Gal(b1-4)GlcNAc(b1-6)[Gal(b1-4)GlcNAc(b1-3)]GalNAc
# How it was run: as §1
# [8] = target: Gal6S(b1-4)Glc6S
# How it was run: as §1
# [9] = target: GalNAc(b1-3)Gal(a1-4)Gal(b1-4)GlcNAc(b1-3)Gal(b1-4)Glc
# How it was run: as §1
# [10] = target: GalNAc(b1-4)GlcNAc(b1-2)Man(a1-3)[GalNAc(b1-4)GlcNAc(b1-2)Man(a1-6)]Man(b1-4)GlcNAc(b1-4)GlcNAc
# How it was run: as §1
# [11] = target: Glc(b1-4)Glc
# How it was run: as §1
# [12] = target: GlcNAc(a1-4)Gal(b1-4)GlcNAc(b1-3)Gal(b1-4)[Fuc(a1-3)]GlcNAc(b1-3)Gal(b1-4)[Fuc(a1-3)]GlcNAc
# How it was run: as §1
# [13] = target: GlcNAc(b1-2)[GlcNAc(b1-4)]Man(a1-3)[GlcNAc(b1-4)][GlcNAc(b1-2)[GlcNAc(b1-6)]Man(a1-6)]Man(b1-4)GlcNAc(b1-4)GlcNAc
# How it was run: as §1
# [14] = target: GlcNAc(b1-3)Gal(b1-4)GlcNAc(b1-3)Gal(b1-4)GlcNAc(b1-3)GalNAc
# How it was run: as §1
# [15] = target: Neu5Ac(a2-3)Gal(b1-3)GalNAc(b1-3)Gal(a1-4)Gal(b1-4)Glc
# How it was run: as §1
# [16] = target: Neu5Ac(a2-3)Gal(b1-3)GlcNAc(b1-3)GalNAc
# How it was run: as §1
# [17] = target: Neu5Ac(a2-3)Gal(b1-4)GlcNAc(b1-2)[Neu5Ac(a2-3)Gal(b1-4)GlcNAc(b1-6)]Man(a1-6)[Neu5Ac(a2-3)Gal(b1-4)GlcNAc(b1-2)Man(a1-3)]Man(b1-4)GlcNAc(b1-4)GlcNAc
# How it was run: as §1
# [18] = target: Neu5Ac(a2-3)Gal(b1-4)GlcNAc(b1-3)Gal(b1-4)GlcNAc(b1-3)Gal(b1-4)GlcNAc(b1-2)Man(a1-3)[Neu5Ac(a2-3)Gal(b1-4)GlcNAc(b1-3)Gal(b1-4)GlcNAc(b1-3)Gal(b1-4)GlcNAc(b1-2)Man(a1-6)]GalNAc
# How it was run: as §1
# [19] = target: Neu5Ac(a2-3)[GalNAc(b1-4)]Gal(b1-4)Glc
# How it was run: as §1
# [20] = target: Neu5Ac(a2-6)Gal(b1-4)GlcNAc(b1-2)Man(a1-3)[Man(a1-6)]Man(b1-4)GlcNAc(b1-4)GlcNAc
# How it was run: as §1
# [21] = target: Neu5Ac(a2-6)Gal(b1-4)GlcNAc(b1-2)Man(a1-3)[Neu5Ac(a2-3)Gal(b1-4)GlcNAc(b1-2)Man(a1-6)]Man(b1-4)GlcNAc(b1-4)GlcNAc
# How it was run: as §1
# [22] = target: Neu5Ac(a2-6)Gal(b1-4)GlcNAc(b1-2)[Neu5Ac(a2-6)Gal(b1-4)GlcNAc(b1-4)]Man(a1-3)[GlcNAc(b1-4)][Neu5Ac(a2-6)Gal(b1-4)GlcNAc(b1-2)[Neu5Ac(a2-6)Gal(b1-4)GlcNAc(b1-6)]Man(a1-6)]Man(b1-4)GlcNAc(b1-4)GlcNAc
# How it was run: as §1
# [23] = target: Neu5Ac(a2-6)Gal(b1-4)GlcNAc(b1-3)Gal(b1-4)GlcNAc(b1-3)GalNAc
# How it was run: as §1
# [24] = target: Neu5Ac(a2-6)Gal(b1-4)GlcNAc(b1-6)[Gal(b1-3)GlcNAc(b1-3)]Gal(b1-4)Glc
# How it was run: as §1
# [25] = target: Neu5Ac(a2-6)Gal(b1-4)GlcNAc(b1-6)[Gal(b1-3)]GalNAc
# How it was run: as §1
# [26] = target: Neu5Ac(a2-8)Neu5Ac(a2-8)Neu5Ac(a2-8)Neu5Ac(a2-3)[GalNAc(b1-4)]Gal(b1-4)Glc
# How it was run: as §1
# [27] = target: Neu5Gc(a2-8)Neu5Gc(a2-3)Gal(b1-4)GlcNAc
# How it was run: as §1
binder,measurement,setting,value
B1,glycan array binding signal (z-score),[1],-1.05
same,glycan array binding signal (z-score),[2],-1.28
same,glycan array binding signal (z-score),[3],3.53
same,glycan array binding signal (z-score),[4],-0.401
same,glycan array binding signal (z-score),[5],0.261
same,glycan array binding signal (z-score),[6],0.758
same,glycan array binding signal (z-score),[7],0.249
same,glycan array binding signal (z-score),[8],1.46
same,glycan array binding signal (z-score),[9],-0.667
same,glycan array binding signal (z-score),[10],3.4
same,glycan array binding signal (z-score),[11],-0.686
same,glycan array binding signal (z-score),[12],1.91
same,glycan array binding signal (z-score),[13],0.147
same,glycan array binding signal (z-score),[14],-0.553
same,glycan array binding signal (z-score),[15],0.978
same,glycan array binding signal (z-score),[16],0.246
same,glycan array binding signal (z-score),[17],0.43
same,glycan array binding signal (z-score),[18],5.05
same,glycan array binding signal (z-score),[19],3.41
same,glycan array binding signal (z-score),[20],3.29
same,glycan array binding signal (z-score),[21],0.23
same,glycan array binding signal (z-score),[22],-0.339
same,glycan array binding signal (z-score),[23],-0.036
same,glycan array binding signal (z-score),[24],5.89
same,glycan array binding signal (z-score),[25],-0.647
same,glycan array binding signal (z-score),[26],1.9
same,glycan array binding signal (z-score),[27],-0.342
